Assay results reported in article PMC4336329 (PLoS ONE, 2015).
The whole screen tested about 310,000 compounds, of which about 14,000 (4.5%) showed an effect of 50% or more. The effect is printed as a negative number. The sample holds strong results, similar compounds and a random draw of the others, so the mix is not that of the screen.

Target: human ether-à-go-go-related gene (hERG) potassium channel (human, UniProt Q12809)
Test: primary screen, population patch clamp on CHO cells stably expressing hERG; higher = less effect of the substance
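Also: peak tail current of the secondary pulse compared with the same well before compound.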

Sequence of human ether-à-go-go-related gene (hERG) potassium channel (Q12809 whole entry, looked up): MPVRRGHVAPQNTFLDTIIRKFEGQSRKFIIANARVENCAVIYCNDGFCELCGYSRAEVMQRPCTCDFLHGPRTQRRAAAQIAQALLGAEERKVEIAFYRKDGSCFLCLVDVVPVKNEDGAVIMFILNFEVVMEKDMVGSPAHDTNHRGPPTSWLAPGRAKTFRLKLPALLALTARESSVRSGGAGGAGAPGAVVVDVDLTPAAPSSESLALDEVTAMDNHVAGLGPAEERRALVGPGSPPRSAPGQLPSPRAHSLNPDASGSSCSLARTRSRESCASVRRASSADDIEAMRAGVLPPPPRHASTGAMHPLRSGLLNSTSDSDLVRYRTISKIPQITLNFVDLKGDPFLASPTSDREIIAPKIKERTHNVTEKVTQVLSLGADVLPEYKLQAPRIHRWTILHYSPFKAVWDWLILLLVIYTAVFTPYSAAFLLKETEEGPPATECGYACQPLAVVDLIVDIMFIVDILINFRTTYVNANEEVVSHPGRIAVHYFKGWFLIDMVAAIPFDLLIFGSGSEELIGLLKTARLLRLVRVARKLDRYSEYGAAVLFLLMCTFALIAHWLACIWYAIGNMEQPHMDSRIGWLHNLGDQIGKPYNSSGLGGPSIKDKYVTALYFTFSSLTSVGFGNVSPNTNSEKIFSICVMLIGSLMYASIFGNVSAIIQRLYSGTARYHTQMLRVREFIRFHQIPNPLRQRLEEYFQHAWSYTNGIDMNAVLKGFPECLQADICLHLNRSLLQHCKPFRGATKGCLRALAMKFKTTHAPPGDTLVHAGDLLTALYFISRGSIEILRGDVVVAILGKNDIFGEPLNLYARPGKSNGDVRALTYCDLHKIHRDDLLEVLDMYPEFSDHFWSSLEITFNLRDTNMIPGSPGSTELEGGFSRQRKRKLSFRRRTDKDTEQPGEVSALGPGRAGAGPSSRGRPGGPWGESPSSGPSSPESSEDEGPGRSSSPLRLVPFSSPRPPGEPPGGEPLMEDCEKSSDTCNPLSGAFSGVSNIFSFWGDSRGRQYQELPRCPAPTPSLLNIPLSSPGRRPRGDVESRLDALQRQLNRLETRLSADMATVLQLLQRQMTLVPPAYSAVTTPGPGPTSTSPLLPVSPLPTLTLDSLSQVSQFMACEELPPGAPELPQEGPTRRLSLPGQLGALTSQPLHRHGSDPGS

Row | Compound | hERG current change (%, negative = inhibition) at 10uM [%]
1 | Cc1ccccc1OCC(=O)NCC(c1ccco1)N1CCCCC1 (stereo not shown) | -31.4
2 | OC(c1ccccc1)(c1ccc(Cl)cc1)C1CN2CCC1CC2 (stereo not shown) | -56
3 | COc1cccc(C(=O)NCC(=O)N/N=C/c2cn[nH]c2-c2ccccc2)c1 | -4.6
4 | COc1ccc(-c2cc(C(=O)N3CCN(c4ccccc4OC)CC3)no2)cc1OC | -0.868
5 | CCCN(CC1CC1)C(=O)CCc1nnc(C(OC)c2ccccc2)o1 (stereo not shown) | -4.58
6 | CN(C)CCNC(=O)Nc1ccc(Cl)c(Cl)c1 | -23.4
7 | O=C(/C=C/c1ccccc1)NCC1(c2ccccc2)CCOCC1 | -9.11
8 | Cc1ccc(S(=O)(=O)N2CCC(=O)N(C(COCc3ccccc3)C(C)C)CC2)cc1 (stereo not shown) | -23.2
9 | COc1cccc(/C=C/C(=O)NCCc2ccc(OC)c(OC)c2)c1 | -16.3
10 | COc1ccc(Br)cc1CN(C)C(=O)Cc1ccc(OC)c(S(=O)(=O)N2CCOCC2)c1 | -41
11 | CC(=O)Nc1cccc2c1OCCO2 | 6.45
12 | Cc1ccccc1OCC(=O)NCCc1nc2ccccc2[nH]1 | -9.27
13 | O=C1/C(=C/c2ccccc2F)SC(=S)N1CC(=O)N1CCCCC1c1cccnc1 (stereo not shown) | 1.73
14 | COCc1nnc(NC(=O)c2cc(C(=O)OC)cc([N+](=O)[O-])c2)s1 | -2.76
15 | O=C(NCc1ccccc1)c1ccc2nnsc2c1 | -1.17
16 | CCOC(=O)c1cnc2ccc(OC)cc2c1NCCc1ccc(OC)c(OC)c1 | -76.6
17 | CC(COc1ccccc1)N1CCC(CO)(CCc2ccccc2)CC1 (stereo not shown) | -80.3
18 | CCC(=O)N1N=C(c2ccc(NS(=O)(=O)CC)cc2)CC1c1ccc(C)cc1 (stereo not shown) | -14.1
19 | CN(C)CCCN(C(=O)c1ccc([N+](=O)[O-])s1)c1nc2cc3c(cc2s1)OCCO3.Cl | -71.3
20 | COCCn1c(=S)[nH]c2cc(C(=O)NCCc3ccccc3)ccc2c1=O | -2.2
21 | CCOC(=O)c1c(C)nc2c(C)cccn12 | -6.9
22 | COc1ccccc1/C=C/C(=O)Nc1nc(N)n(-c2ccccc2)n1 | -33.8
23 | O=C(Nc1ccccc1C(F)(F)F)N1CCN(c2ccc3nnc(-c4ccc(F)cc4)n3n2)CC1 | -65.9
24 | Cc1ccc(NC(=O)CCNC(=O)c2ccc([N+](=O)[O-])cc2)cc1S(=O)(=O)N1CCOCC1 | -47.4
25 | C=CC[N+]1(CC#Cc2ccccc2)CCCC1.[Br-] | 18.4
26 | O=C(NCC1CCCO1)c1cnn2c(C(F)F)cc(C3CC3)nc12 (stereo not shown) | -2.7

Row | Compound | hERG current change (%, negative = inhibition) at 10uM [%]
27 | COc1ccc2oc(C(=O)c3ccccc3)c(N)c2c1 | 4.76
28 | CCn1cc(CN2CCN(Cc3ccsc3)C(CCO)C2)cn1 (stereo not shown) | -3.26
29 | CCCc1cc(Nc2cccc(OC)c2)n2ncnc2n1 | -28.5
30 | Cc1ccc(-c2c[n+](CC(=O)c3cccs3)c3n2CCC3)cc1.[Br-] | 5.08
31 | Cc1cc(-n2nc3ccccc3n2)c(O)c([N+](=O)[O-])c1 | 6.11
32 | COc1ccc(NC(=O)c2ccco2)c(OC)c1 | 16.9
33 | Cc1ccsc1C(=O)C1CCCN(Cc2cc(F)ccc2-n2cccn2)C1 (stereo not shown) | -82.9
34 | CCOC(=O)C1(CCc2ccccc2)CCN(C(=O)C2CCCO2)CC1 (stereo not shown) | -13
35 | CCN(CC)CCSc1nc2ccccc2n1Cc1ccccc1.Cl | -74.1
36 | COc1ccc(CC(=O)N(C)CC(=O)Nc2ccccc2SC)cc1 | 8.56
37 | Cc1cc(C)n2nc(SCC(=O)c3cc(C)n(-c4cc(C)on4)c3C)nc2n1 | -67.5
38 | CCCNC(=O)CSc1nccn1Cc1ccco1 | 0.203
39 | N#Cc1cc(Oc2ccc(Cl)cc2)c(N2CCOCC2)cc1C#N | -1.79
40 | CCCCNC(=O)c1cn(C)c2ccc(S(=O)(=O)N3CC(C)CC(C)C3)cc2c1=O (stereo not shown) | 1.55
41 | CCOC(=O)N1CCN(C(=O)COc2cccc3c2CCN(Cc2ccccc2C)C3=O)CC1 | -40.7
42 | Cc1ccsc1C(=O)C1CCCN(Cc2cn(C)nc2C)C1 (stereo not shown) | -40.9
43 | O=C(COC(=O)[C@@H]1CCCN1S(=O)(=O)c1ccc(Cl)cc1)NC1CCS(=O)(=O)C1 (stereo partly shown) | -14.7
44 | O=C(NNC(=O)C1CC=CCC1C(=O)O)c1cccs1 (stereo not shown) | 16.2
45 | Cc1cc(N2CCN(C)CC2)nc2ccc(NC(=S)NCCCN3CCc4ccccc4C3)cc12 | -26.5
46 | COc1ccc(Oc2coc3cc(OC(=O)N4CCOCC4)ccc3c2=O)cc1 | -25.3
47 | Cc1c(C=O)c2ccccc2n1Cc1ccccc1 | -2.16
48 | CC1CCC(C(C)C)C(OC(=O)Cn2c(-c3ccc(Cl)cc3)[n+](C)c3ccccc32)C1.[Cl-] (stereo not shown) | -82.9
49 | COc1ccc(CN2CCN(c3ccccc3OC)CC2)c(OC)c1.O=C(O)C(=O)O | -64.2
50 | C#Cc1ccc([C@H]2C=C(C(=O)N3CCN(Cc4ccccc4)CC3)O[C@@H](OCC)[C@@H]2CCCO)cc1 | -19.6
51 | COc1ccc(S(=O)(=O)N2CCc3ccccc32)cc1C(=O)N1CCN(C=O)CC1 | -2.51
52 | O=[N+]([O-])c1cccc(Cl)c1NCCNS(=O)(=O)c1ccccc1 | -15.2
